From PMC7862700, “An all-to-all approach to the identification of sequence-specific readers for epigenetic DNA modifications on cytosine” come the findings set out here.

What all share (assay): DAPPL (digital affinity profiling via proximity ligation, sequencing); 10 mM Tris-HCl pH 7.5, 50 mM NaCl, 1 mM DTT, 4% glycerol, room temperature, 30 min; GST-TFs on glutathione beads, 16-mer random dsDNA library, 0.1% formaldehyde crosslink after washing; high values mean tight binding
For assay [1], the target named is T1, FEV (Homo sapiens, UniProt Q99581 1-238).
T1 sequence: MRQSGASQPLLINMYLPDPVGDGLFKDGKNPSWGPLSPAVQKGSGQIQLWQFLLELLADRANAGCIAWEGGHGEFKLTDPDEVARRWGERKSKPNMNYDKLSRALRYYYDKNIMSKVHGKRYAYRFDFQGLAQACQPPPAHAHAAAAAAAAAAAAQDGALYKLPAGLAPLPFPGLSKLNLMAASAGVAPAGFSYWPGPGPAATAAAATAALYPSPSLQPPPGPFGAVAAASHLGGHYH
To be noted: protein: recombinant; tags: N-terminal GST; dsDNA, one strand shown. An outline of the steps: (§1)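 Beads coated with glutathione captured GST-fused human transcription factors that had been expressed in yeast, and the factors were then given DNA barcodes and pooled with a tag-only sample. The pools were incubated with 200 nmole of a random double-stranded 16-mer DNA library in Tris/NaCl/DTT/glycerol buffer for 30 min at room temperature, washed, crosslinked with 0.1% formaldehyde and proximity-ligated with BsaI/T4 ligase at 37 °C for 1 h. PCR amplification and Illumina NextSeq500 sequencing came last. Binding signal is each hexamer's read frequency for a factor divided by its frequency for the tag-only sample.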

In assay [2] the target is ETV5 (Homo sapiens, UniProt P41161 1-510). The conditions noted are these: protein: recombinant; tags: N-terminal GST; dsDNA, one strand shown. In outline: as §1
Assay [3] concerns the target HSF1 (Homo sapiens, UniProt Q00613 1-529). The conditions noted are these: protein: recombinant; tags: N-terminal GST; chain copies: 3; dsDNA, one strand shown. In outline:
as §1

Assay [4] deals with T2, SPIC (Homo sapiens, UniProt Q8N5J4 1-248).
T2 sequence: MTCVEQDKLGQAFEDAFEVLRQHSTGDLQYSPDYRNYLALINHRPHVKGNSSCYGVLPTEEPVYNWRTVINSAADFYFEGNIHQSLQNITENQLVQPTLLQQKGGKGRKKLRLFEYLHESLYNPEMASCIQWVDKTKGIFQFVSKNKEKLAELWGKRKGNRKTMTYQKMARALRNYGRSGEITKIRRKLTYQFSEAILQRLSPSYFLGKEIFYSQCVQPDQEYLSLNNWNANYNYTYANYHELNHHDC
The conditions noted are these: protein: recombinant; tags: N-terminal GST; dsDNA, one strand shown. An outline of the steps:
as §1

Assay [5] concerns the target ELF4 (Homo sapiens, UniProt Q99607 1-663). To be noted: protein: recombinant; tags: N-terminal GST; dsDNA, one strand shown. An outline of the steps: as §1
For assay [6], the target named is T3, ELK4 (Homo sapiens, UniProt P28324-2 1-405).
T3 sequence: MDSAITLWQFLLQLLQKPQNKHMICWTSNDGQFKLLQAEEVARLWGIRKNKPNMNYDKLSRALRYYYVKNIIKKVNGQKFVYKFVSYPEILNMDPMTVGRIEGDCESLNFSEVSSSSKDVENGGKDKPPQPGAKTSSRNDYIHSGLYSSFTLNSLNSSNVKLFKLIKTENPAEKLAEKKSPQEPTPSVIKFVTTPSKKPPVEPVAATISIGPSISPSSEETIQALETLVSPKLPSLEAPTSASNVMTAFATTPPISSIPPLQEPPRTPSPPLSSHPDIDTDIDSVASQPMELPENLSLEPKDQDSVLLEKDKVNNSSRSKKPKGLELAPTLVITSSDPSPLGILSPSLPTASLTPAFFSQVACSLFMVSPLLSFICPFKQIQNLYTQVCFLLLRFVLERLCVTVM
The conditions noted are these: protein: recombinant; tags: N-terminal GST; dsDNA, one strand shown. An outline of the steps:
as §1

Assay [7] concerns the target T4, ETV2 (Homo sapiens, UniProt O00321 1-342).
T4 sequence: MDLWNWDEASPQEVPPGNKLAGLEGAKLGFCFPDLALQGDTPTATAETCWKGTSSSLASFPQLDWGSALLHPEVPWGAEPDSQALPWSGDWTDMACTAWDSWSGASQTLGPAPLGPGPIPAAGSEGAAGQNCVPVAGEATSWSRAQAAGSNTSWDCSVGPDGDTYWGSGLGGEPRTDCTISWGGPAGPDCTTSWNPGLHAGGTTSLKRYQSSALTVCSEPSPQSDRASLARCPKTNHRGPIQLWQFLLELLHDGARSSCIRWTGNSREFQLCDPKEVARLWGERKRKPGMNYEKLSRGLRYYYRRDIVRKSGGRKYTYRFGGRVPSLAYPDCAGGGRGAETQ
The conditions noted are these: protein: recombinant; tags: N-terminal GST; dsDNA, one strand shown. An outline of the steps: as §1

The target in assay [8] is T5, ELF3 (Homo sapiens, UniProt P78545 1-371).
T5 sequence: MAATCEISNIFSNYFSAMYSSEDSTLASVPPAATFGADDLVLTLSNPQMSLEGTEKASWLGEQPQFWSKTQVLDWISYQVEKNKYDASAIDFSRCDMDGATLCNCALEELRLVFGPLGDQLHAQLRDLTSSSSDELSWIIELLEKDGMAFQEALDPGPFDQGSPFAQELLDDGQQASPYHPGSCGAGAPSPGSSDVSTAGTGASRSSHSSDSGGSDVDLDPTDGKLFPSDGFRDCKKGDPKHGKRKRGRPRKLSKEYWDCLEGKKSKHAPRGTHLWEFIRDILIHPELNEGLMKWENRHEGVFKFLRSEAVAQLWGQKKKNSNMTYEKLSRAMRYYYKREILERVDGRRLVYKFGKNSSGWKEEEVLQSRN
The conditions noted are these: protein: recombinant; tags: N-terminal GST; dsDNA, one strand shown. In outline:
as §1

Assay [9] concerns the target CRX (Homo sapiens, UniProt O43186 1-299). The conditions noted are these: protein: recombinant; tags: N-terminal GST; dsDNA, one strand shown. In outline:
as §1

For assay [10], the target named is ETV1 (Homo sapiens, UniProt P50549 1-477). To be noted: protein: recombinant; tags: N-terminal GST; dsDNA, one strand shown. An outline of the steps: as §1
Assay [11] has as its target T6, ERF (Homo sapiens, UniProt P50548 1-548).
T6 sequence: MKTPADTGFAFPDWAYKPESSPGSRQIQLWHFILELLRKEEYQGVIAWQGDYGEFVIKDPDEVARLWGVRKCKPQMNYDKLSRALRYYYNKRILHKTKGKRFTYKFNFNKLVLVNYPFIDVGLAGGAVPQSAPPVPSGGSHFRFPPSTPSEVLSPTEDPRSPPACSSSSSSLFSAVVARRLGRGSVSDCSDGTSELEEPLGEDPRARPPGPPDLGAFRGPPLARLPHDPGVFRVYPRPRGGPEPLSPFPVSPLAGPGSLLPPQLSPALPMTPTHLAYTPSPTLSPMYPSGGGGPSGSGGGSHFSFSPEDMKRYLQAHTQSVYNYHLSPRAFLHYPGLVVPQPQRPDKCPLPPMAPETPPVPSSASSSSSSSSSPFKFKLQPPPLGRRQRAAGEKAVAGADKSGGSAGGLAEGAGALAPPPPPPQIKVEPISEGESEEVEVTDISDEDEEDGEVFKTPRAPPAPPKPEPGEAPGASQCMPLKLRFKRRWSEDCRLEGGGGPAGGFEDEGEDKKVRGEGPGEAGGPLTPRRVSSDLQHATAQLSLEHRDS
To be noted: protein: recombinant; tags: N-terminal GST; dsDNA, one strand shown. An outline of the steps: as §1

For assay [12], the target named is T7, ETV3L (Homo sapiens, UniProt Q6ZN32 1-361).
T7 sequence: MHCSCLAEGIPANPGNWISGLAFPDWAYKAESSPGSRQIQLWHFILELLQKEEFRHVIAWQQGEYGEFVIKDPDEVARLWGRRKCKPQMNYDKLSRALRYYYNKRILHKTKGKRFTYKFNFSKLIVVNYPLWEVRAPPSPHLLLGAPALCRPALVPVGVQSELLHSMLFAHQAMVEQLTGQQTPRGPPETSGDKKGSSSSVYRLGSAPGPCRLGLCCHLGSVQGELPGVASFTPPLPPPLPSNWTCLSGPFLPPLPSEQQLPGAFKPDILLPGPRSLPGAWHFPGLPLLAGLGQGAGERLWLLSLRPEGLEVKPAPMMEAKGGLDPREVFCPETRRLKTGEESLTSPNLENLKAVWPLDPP
To be noted: protein: recombinant; tags: N-terminal GST; dsDNA, one strand shown. An outline of the steps: as §1

The target in assay [13] is T8, ETS2 (Homo sapiens, UniProt P15036 1-469).
T8 sequence: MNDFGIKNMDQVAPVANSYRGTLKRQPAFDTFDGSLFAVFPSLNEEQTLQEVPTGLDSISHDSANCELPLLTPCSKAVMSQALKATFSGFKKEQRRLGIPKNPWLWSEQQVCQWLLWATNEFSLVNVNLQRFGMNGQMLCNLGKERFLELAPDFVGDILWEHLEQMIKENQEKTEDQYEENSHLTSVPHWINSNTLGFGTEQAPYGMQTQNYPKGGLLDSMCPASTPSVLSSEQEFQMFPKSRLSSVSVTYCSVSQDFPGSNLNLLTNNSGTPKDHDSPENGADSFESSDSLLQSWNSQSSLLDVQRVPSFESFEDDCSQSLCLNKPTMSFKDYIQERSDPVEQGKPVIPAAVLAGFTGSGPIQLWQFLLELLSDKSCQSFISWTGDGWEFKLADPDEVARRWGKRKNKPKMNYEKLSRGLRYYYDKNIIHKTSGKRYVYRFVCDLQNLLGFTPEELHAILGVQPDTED
To be noted: protein: recombinant; tags: N-terminal GST; dsDNA, one strand shown. An outline of the steps: as §1

Assay [14] addresses T9, SPDEF (Homo sapiens, UniProt O95238 1-335).
T9 sequence: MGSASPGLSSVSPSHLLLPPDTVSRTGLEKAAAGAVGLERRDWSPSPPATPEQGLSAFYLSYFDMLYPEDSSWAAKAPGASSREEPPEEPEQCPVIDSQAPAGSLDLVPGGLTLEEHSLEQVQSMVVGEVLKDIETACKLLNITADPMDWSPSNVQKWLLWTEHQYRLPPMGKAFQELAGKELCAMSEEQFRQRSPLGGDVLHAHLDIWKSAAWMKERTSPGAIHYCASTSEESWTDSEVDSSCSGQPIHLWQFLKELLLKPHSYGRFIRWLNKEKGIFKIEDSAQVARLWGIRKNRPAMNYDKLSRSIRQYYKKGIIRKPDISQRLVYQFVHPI
To be noted: protein: recombinant; tags: N-terminal GST; dsDNA, one strand shown. An outline of the steps: as §1

Assay [15] has as its target T10, ETV7 (Homo sapiens, UniProt Q9Y603 1-341).
T10 sequence: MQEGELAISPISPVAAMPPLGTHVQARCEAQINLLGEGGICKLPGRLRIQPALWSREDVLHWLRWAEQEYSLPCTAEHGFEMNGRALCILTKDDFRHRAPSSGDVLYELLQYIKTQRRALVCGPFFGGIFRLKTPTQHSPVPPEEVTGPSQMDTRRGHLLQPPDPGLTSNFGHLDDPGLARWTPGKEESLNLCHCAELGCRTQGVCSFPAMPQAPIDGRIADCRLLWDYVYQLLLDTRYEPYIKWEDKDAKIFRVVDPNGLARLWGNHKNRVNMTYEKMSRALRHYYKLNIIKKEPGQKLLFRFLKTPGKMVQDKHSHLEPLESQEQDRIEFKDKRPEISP
To be noted: protein: recombinant; tags: N-terminal GST; dsDNA, one strand shown. In outline:
as §1

The target of assay [16] is T11, ELF5 (Homo sapiens, UniProt Q9UKW6-2 1-255).
T11 sequence: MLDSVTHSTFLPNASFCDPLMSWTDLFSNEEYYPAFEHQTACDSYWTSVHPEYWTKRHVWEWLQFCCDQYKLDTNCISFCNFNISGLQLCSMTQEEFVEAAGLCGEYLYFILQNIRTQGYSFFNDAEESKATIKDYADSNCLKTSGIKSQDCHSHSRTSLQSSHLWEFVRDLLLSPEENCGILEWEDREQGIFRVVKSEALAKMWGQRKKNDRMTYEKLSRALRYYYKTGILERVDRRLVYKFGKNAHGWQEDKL
The conditions noted are these: protein: recombinant; tags: N-terminal GST; dsDNA, one strand shown. In outline: as §1

The target of assay [17] is T12, ETV3 (Homo sapiens, UniProt P41162-2 1-143).
T12 sequence: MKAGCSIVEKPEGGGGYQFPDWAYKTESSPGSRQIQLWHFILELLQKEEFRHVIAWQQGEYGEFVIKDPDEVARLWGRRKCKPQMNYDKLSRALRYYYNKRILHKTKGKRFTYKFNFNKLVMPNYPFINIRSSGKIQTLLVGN
To be noted: protein: recombinant; tags: N-terminal GST; dsDNA, one strand shown. In outline:
as §1

Assay [18] addresses ETV6 (Homo sapiens, UniProt P41212 1-452). To be noted: protein: recombinant; tags: N-terminal GST; dsDNA, one strand shown. In outline: as §1

ETV5, sequence (P41161 whole entry): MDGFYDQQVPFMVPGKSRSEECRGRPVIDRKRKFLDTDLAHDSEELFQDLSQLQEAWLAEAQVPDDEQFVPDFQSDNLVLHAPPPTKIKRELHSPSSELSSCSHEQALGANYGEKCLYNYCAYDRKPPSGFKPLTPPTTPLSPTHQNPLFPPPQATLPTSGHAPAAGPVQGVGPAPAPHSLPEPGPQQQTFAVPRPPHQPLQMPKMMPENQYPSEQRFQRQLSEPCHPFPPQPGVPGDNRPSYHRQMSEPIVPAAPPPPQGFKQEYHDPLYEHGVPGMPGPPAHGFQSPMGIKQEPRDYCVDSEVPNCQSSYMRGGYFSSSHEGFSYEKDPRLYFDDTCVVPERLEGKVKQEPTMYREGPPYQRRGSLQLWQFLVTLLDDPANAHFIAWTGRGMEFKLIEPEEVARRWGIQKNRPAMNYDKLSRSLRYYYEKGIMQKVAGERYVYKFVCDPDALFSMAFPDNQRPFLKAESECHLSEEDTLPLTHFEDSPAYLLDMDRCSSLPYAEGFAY
ETV6, sequence (P41212 whole entry): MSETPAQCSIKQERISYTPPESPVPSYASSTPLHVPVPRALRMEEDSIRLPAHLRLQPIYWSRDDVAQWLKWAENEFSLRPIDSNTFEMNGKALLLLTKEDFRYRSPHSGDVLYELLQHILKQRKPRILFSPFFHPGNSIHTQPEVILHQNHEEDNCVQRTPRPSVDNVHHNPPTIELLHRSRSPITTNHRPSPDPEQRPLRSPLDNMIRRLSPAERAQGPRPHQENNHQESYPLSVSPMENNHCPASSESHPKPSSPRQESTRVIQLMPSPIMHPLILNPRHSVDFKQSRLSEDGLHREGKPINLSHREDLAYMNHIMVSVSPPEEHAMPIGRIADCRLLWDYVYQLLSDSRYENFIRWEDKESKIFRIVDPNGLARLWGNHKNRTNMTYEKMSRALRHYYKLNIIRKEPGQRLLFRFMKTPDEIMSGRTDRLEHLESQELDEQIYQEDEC
ELF4, sequence (Q99607 whole entry): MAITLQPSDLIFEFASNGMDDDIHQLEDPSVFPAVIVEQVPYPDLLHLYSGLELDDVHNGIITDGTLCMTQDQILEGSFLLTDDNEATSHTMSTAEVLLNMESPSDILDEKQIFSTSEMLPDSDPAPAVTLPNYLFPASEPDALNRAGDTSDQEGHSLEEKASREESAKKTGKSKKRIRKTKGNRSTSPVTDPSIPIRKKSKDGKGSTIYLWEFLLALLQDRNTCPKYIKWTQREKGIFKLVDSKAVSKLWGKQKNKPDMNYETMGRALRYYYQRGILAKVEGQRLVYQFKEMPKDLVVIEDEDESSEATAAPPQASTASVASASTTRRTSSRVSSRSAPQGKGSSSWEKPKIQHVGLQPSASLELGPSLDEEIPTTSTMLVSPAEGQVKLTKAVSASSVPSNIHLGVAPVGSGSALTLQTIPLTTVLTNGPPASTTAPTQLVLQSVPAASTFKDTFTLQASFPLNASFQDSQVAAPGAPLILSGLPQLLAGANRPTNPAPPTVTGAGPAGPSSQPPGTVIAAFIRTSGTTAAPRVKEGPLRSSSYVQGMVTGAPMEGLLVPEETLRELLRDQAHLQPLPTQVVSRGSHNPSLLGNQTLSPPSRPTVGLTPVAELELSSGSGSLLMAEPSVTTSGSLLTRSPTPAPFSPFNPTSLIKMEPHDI
ETV1, sequence (P50549 whole entry): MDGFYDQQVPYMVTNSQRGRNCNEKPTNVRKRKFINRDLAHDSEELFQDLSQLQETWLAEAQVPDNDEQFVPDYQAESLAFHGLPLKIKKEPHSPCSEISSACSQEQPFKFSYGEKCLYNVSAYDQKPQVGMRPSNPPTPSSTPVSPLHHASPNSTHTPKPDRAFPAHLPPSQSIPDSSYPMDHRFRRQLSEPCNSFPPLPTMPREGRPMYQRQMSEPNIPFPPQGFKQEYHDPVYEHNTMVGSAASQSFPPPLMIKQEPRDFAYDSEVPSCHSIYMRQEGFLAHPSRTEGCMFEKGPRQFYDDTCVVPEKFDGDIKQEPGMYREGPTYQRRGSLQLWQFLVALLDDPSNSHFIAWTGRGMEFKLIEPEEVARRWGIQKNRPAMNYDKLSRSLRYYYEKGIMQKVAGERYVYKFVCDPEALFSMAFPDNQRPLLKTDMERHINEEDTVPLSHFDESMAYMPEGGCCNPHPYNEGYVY
HSF1, sequence (Q00613 whole entry): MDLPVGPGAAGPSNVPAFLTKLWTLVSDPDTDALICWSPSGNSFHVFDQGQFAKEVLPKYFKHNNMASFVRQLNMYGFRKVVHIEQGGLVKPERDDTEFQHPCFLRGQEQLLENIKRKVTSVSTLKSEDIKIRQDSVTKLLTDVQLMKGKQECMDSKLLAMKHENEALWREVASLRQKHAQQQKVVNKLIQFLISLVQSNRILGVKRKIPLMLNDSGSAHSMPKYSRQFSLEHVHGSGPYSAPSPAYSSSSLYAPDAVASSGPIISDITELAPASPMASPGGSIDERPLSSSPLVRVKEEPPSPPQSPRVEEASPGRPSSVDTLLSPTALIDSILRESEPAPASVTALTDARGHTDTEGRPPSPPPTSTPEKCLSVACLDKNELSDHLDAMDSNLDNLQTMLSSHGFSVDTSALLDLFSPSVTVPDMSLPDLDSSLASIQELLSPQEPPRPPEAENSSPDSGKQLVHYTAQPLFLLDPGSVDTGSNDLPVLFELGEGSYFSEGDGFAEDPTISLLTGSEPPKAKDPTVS
CRX, sequence (O43186 whole entry): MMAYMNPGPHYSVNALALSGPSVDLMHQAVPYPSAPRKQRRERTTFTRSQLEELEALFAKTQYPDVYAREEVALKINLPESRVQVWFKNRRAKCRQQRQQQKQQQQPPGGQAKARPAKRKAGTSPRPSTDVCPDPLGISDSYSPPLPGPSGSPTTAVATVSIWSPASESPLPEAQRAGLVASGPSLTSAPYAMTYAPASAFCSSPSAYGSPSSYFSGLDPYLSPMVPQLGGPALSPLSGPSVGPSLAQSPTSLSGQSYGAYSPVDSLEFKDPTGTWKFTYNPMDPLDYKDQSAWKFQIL

As to CGTACT, the binding signal is 1.17 fold enrichment (6-mer frequency, TF over GST control) in assay [1]; 1.22 fold enrichment (6-mer frequency, TF over GST control) in assay [2]; 1.05 fold enrichment (6-mer frequency, TF over GST control) in assay [3]; 1.12 fold enrichment (6-mer frequency, TF over GST control) in [4]; 1.25 fold enrichment (6-mer frequency, TF over GST control) in [5]; 1.22 fold enrichment (6-mer frequency, TF over GST control) in assay [6]. Moreover, the binding signal in assay [7] was 1.35 fold enrichment (6-mer frequency, TF over GST control); in assay [8], 1.15 fold enrichment (6-mer frequency, TF over GST control); in assay [9] it was 1.07 fold enrichment (6-mer frequency, TF over GST control); in assay [10], 1.34 fold enrichment (6-mer frequency, TF over GST control); in [11], 1.27 fold enrichment (6-mer frequency, TF over GST control); in [12], 1.1 fold enrichment (6-mer frequency, TF over GST control). Moreover, the binding signal in assay [13] was 1.23 fold enrichment (6-mer frequency, TF over GST control); in [14], 1.11 fold enrichment (6-mer frequency, TF over GST control); in assay [15], 1.1 fold enrichment (6-mer frequency, TF over GST control); in assay [16], 1.2 fold enrichment (6-mer frequency, TF over GST control); in assay [17], 1.2 fold enrichment (6-mer frequency, TF over GST control); in [18] it was 1.2 fold enrichment (6-mer frequency, TF over GST control).
